This note sets out measurements from publication PMC12350791.

Sequence of HNRNPU (Q00839 whole entry): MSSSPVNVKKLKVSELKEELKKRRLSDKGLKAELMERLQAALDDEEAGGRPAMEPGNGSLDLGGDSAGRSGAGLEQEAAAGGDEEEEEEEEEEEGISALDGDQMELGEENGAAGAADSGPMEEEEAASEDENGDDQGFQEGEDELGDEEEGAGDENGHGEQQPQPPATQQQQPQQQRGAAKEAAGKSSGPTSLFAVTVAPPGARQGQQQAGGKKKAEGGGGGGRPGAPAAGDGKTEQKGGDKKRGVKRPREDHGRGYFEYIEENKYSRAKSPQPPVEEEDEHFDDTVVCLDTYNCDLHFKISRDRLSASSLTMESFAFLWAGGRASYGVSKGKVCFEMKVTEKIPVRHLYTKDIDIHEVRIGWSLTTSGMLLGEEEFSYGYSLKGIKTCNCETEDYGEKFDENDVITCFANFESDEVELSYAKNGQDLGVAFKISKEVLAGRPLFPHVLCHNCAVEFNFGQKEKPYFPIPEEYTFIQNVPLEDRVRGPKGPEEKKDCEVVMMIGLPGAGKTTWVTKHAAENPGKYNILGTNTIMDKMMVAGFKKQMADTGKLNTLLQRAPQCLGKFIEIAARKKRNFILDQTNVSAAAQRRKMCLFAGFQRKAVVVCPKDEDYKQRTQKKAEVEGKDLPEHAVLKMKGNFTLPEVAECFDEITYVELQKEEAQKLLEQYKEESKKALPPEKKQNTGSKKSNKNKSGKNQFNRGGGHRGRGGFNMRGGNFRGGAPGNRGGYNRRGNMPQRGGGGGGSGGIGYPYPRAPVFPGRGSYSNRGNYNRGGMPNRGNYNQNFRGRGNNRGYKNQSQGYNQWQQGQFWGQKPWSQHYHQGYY
Sequence of HNRNPR, O43390 (O43390 whole entry): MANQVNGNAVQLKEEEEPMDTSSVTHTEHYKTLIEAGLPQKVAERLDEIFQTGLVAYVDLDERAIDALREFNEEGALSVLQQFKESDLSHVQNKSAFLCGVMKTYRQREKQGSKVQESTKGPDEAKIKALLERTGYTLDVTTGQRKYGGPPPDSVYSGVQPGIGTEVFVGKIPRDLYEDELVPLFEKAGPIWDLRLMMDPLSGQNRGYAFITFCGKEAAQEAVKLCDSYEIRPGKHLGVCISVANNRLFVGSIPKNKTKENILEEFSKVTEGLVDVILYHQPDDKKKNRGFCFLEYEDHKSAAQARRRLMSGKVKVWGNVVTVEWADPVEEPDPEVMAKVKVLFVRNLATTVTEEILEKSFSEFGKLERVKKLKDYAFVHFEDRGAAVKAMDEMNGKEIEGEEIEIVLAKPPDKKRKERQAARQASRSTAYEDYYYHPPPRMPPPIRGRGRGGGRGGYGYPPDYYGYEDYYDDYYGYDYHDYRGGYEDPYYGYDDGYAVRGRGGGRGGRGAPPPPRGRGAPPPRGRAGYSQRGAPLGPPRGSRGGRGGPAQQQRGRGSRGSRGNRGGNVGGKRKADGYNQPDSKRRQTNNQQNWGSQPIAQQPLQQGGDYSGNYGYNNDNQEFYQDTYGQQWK
Sequence of HNRNPDL, O14979 (O14979 whole entry): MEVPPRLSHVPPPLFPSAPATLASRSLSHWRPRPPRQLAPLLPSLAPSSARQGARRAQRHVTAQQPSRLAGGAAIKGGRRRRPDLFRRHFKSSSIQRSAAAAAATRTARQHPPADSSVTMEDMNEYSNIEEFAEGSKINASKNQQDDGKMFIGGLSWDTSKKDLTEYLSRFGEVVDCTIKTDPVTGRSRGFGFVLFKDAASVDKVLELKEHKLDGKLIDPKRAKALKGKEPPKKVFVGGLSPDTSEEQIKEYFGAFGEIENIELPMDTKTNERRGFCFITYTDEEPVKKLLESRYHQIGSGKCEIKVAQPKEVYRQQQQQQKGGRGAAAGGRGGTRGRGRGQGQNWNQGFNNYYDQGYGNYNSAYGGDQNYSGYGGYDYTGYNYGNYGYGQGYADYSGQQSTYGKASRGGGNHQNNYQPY
Sequence of GART, P22102 (P22102 whole entry): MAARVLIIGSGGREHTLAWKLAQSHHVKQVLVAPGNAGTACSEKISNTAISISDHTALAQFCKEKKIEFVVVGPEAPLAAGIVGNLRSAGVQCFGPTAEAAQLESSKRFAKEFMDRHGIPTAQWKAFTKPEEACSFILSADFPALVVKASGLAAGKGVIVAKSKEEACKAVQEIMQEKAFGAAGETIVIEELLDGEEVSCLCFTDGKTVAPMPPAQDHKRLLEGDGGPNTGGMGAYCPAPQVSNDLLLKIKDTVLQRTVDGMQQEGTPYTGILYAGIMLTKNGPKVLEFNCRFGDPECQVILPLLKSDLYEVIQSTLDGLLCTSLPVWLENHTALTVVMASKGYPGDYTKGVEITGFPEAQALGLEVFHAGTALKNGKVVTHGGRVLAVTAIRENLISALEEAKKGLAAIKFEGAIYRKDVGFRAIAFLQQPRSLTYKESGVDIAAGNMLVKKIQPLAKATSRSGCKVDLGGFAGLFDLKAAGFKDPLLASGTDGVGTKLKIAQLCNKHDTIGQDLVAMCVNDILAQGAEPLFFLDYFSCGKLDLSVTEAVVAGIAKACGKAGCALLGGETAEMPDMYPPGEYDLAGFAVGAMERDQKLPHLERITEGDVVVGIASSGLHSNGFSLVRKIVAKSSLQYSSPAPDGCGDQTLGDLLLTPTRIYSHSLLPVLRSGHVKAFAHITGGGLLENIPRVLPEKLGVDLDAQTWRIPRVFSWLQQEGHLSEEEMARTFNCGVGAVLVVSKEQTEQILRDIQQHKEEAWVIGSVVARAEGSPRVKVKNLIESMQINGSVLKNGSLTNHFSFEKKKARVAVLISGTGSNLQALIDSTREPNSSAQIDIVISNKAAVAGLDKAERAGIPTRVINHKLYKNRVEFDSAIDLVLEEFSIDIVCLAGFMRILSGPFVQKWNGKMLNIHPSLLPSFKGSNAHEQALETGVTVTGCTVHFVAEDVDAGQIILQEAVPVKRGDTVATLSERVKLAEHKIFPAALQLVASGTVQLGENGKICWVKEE

The test concerns the target HNRNPU (UniProt Q00839). Description: cross-linking mass spectrometry. The settings on record: DSBSO, in cells or nuclear extract, not told apart.
On to HNRNPR, O43390, for which the cross-linked residues result is reported as “K359 - K181”. For the substance HNRNPDL, O14979, the cross-linked residues entry is given as “K302 - K352”.

With GART, P22102, the cross-linked residues entry is “K251 - K331”.
